Data on 16 compounds can be found in PubChem BioAssay (EPA / NIEHS).

The structures appear in SMILES notation. Inconclusive results are not listed. The source made the active and inactive calls. Rule for the calls, unless noted: active = hit-call score of the fitted dose curve at least 0.9, where 1 is the maximum; inconclusive = response in the unintended direction; inactive = score below 0.9.

The nature of test [1]: Tanguay_ZF_120hpf_TRUN_legacy: (Legacy) Oregon State University Tanguay Lab 120 Hour Post-fertilization zebrafish Assay for Truncated Body (AID 2283655). The method in brief: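 Tropical 5D wild-type embryos, dechorionated with pronase at 4 hpf, were placed singly in wells at 6 hpf and statically exposed at 28C until 120 hpf, final DMSO 0.64%. Truncated body was scored present/absent by brightfield microscopy.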

Test [2] in a line: Tanguay_ZF_120hpf_NC_legacy: (Legacy) Oregon State University Tanguay Lab 120 Hour Post-fertilization zebrafish Assay for Notochord and Tail Malformation (AID 2283656). The procedure, abridged: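 Binary notochord-distortion calls, made by brightfield inspection, form the read-out; activity is fitted in the positive direction against DMSO. Exposure ran statically from 6 to 120 hpf at 28C with 0.64% DMSO.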

Test [3] can be described thus: STM_H9_OrnithineISnorm_perc: Stemina devTOX quickPredict H9 human embryonic stem cell (hESC)-based Assay for Ornithine (ORN) Metabolite Biomarker, Normalized (AID 2283712; active = hit-call score of the fitted dose curve at least 0.9, where 1 is the maximum; inactive = score below 0.9;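 note: ornithine released into spent medium during last day measured by mass spectrometry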). The method in brief: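 Metabolite endpoint from spent media of pluripotent H9 cells treated 72 h with daily re-feeding; ornithine measured by UPLC-HRMS against its 13C spike-in and referenced to the median 0.1% DMSO vehicle response.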

Test [4] in a line: STM_H9_CystineISnorm_perc: Stemina devTOX quickPredict H9 human embryonic stem cell (hESC)-based Assay for Cystine (CYSS) Metabolite Biomarker, Normalized (AID 2283713; active = hit-call score of the fitted dose curve at least 0.9, where 1 is the maximum; inactive = score below 0.9). The procedure, abridged: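 Normalized cystine level in conditioned medium from the final 24h of a 72h treatment of pluripotent H9 cells (daily media and compound renewal). Quantified by UPLC-HRMS with C13-labeled internal standard; scaled to median of 0.1% DMSO vehicle wells.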

The nature of test [5]: STM_H9_OrnCyssISnorm_ratio: Stemina devTOX quickPredict H9 human embryonic stem cell (hESC)-based Assay for Ornithine (ORN):Cystine (CYSS) Ratio (AID 2283714). The procedure, abridged:
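UPLC-HRMS of spent media: ORN/CYSS ratio of internal-standard-normalized percentages, DMSO (0.1%) baseline. Pluripotent H9 hESCs, 72h exposure, daily re-dosing with fresh media; last 24h media collected.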

Test [6] is described as follows: Tanguay_ZF_120hpf_ActivityScore_legacy: (Legacy) Oregon State University Tanguay Lab 120 Hour Post-fertilization zebrafish Assay Score for Activity (AID 2283742). The method in brief: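 Dechorionated 5D embryos, one per well, static exposure 6–120 hpf, 28C, sealed and dark; final DMSO 0.64% (vol/vol). Brightfield binary scoring of mortality plus 18 endpoints; gain-of-signal fit versus DMSO baseline.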

The test system of test [7] is Thyroperoxidase (TPO), gene 54314. Put plainly: CCTE_Simmons_AUR_rTPO: CCTE's Amplex UltraRed Assay for Thyroperoxidase (TPO) Inhibition, Simmons Lab (AID 2283662).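 Note: potency for loss of signal meaning inhibition of peroxidase activity.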 The procedure, abridged: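 Rat thyroid microsomal TPO + 25 uM AUR in 200 mM K phosphate; cpd 5 nM–87.5 uM [final], 8 conc, 0.5% DMSO; 300 uM H2O2 starts rxn; 37C dark 30 min; endpoint FI 544/590 nm; n=3.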

Test [8] in a line: CCTE_Simmons_CellTiterGLO_HEK293T: Viability Assessment in CCTE's Assays for Thyroperoxidase (TPO) Inhibition, Simmons Lab (AID 2283665).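 For AC50: cells exposed to compound for 24 h before readout; actives reduce ATP signal below DMSO vehicle meaning cytotoxicity.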 The method in brief:
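ATP depletion measured in HEK293T cells after 24 h dosing (8 concentrations, 5 nM–87.5 uM final; DMSO 0.5%) using CellTiter-Glo luminescence; curves fit for loss of signal against DMSO baseline.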

Test [9] can be described thus: Tanguay_ZF_120hpf_TR_legacy: (Legacy) Oregon State University Tanguay Lab 120 Hour Post-fertilization zebrafish Assay for Touch Response (AID 2283667). The method in brief:
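Binary touch-response call at 120 hpf, analysed as gain of signal versus DMSO baseline. Wild-type 5D larvae, static exposure at 28C, 0.64% DMSO final; 5uM trimethyltin chloride as positive control.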

Test [10] can be described thus: CCTE_Padilla_ZF_144hpf_TERATOSCORE: (Legacy) CCTE's 144 Hour Post-fertilization zebrafish Assay Teratoscore, Padilla Lab (AID 2283679; active = hit-call score of the fitted dose curve at least 0.9, where 1 is the maximum; inactive = score below 0.9;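 for AC50: zebrafish embryos with chorions exposed by immersion from 6-8 hpf to 5 dpf with daily renewal; teratogenicity score from eye scoring of death hatching and malformations at 144 hpf; higher score means more developmental defects relative to DMSO baseline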). The method in brief:
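Larvae scored by eye at 144 hpf for death, hatching and malformations after a day in clean Hanks'. Before that, daily-renewed exposure at 80 uM (0.4% DMSO, 26C) from roughly 6-8 hpf through 5 dpf, 4 embryos per chemical.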

Test [11] deals with Luciferin 4-monooxygenase (Photinus pyralis) (UniProt P08659). The test is described as follows: CCTE_Simmons_QuantiLum_inhib_2: CCTE's Firefly Luciferase Inhibition Assay, Simmons Lab (AID 2283767).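 For AC50: potency for inhibitors that lower luciferase luminescence relative to DMSO.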 The procedure, abridged: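 Eight-point titrations of each chemical, 5 nM–87.5 uM final in 0.5% DMSO, were run in three biological replicates against recombinant luciferase for 30 min at 37C. Bioluminescence signal loss, read on reagent injection, gave the inhibition endpoint.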
Sequence of Luciferin 4-monooxygenase (Photinus pyralis) (P08659 whole entry, looked up): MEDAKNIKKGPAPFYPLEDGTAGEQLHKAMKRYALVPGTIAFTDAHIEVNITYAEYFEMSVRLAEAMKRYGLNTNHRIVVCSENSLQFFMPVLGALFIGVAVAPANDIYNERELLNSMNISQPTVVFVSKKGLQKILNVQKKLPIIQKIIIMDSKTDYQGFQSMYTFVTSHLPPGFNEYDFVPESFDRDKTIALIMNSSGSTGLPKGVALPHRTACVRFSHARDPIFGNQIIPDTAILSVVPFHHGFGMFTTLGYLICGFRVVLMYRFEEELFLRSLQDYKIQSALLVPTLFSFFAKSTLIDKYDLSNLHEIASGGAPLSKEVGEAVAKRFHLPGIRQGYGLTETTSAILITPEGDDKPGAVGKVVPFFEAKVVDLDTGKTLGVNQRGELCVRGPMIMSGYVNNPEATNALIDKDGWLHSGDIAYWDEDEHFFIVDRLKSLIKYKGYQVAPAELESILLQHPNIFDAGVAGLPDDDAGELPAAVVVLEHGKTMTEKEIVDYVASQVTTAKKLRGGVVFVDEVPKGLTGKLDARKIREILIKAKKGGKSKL

Test [12] relates to Thyroperoxidase (TPO), gene 445522. The test is described as follows: CCTE_Simmons_GUA_TPO: CCTE's Guaiacol Assay for Thyroperoxidase (TPO) Inhibition, Simmons Lab (AID 2283750). The procedure, abridged:
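Porcine thyroid microsomes (25 ug) in 200mM potassium phosphate, preincubated 30 s at 37C with compound (8 concentrations, 5 nM–87.5 uM) and 35mM guaiacol; 1mM H2O2 starts reaction. Absorbance change at 450nm over first 80 s; loss of signal versus DMSO, three replicates.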

Read-out in test [13]: solute carrier (SLC10A1), SLC10A1 (gene 6554)
The test is described as follows: LTEA_HepaRG_SLC10A1: Life Technologies and Expression Analysis (LTEA) Assay for solute carrier (SLC10A1) using HepaRG (AID 2283657; active = hit-call score of the fitted dose curve at least 0.9, where 1 is the maximum; inactive = score below 0.9). As to conditions: mRNA level, 48 h; actives raise or lower the signal. The method in brief:
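HepaRG, 48 h exposure, 8-pt half-log curve from 100 uM in 0.5% DMSO, duplicates. Read-out: TaqMan qRT-PCR of SLC10A1 mRNA, normalized to three housekeeping genes. Gain/loss fit vs DMSO baseline.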

Read-out in test [14]: matrix metalloproteinase-1 (MMP1), MMP1 (gene 4312)
Put plainly: LTEA_HepaRG_MMP1: Life Technologies and Expression Analysis (LTEA) Assay for matrix metalloproteinase-1 (MMP1) using HepaRG (AID 2283658; active = hit-call score of the fitted dose curve at least 0.9, where 1 is the maximum; inactive = score below 0.9). As to conditions: mRNA level, 48 h; actives raise or lower the signal. The method in brief:
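Differentiated HepaRG cells, plated 48 h then switched to serum-free induction medium, were exposed in duplicate for 48 h to eight half-log concentrations up to 100 uM in 0.5% DMSO; MMP1 mRNA measured by qRT-PCR, normalized to ACTB, GAPDH, POLR2A.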

Read-out in test [15]: Cytochrome P450 (CYP24A1_1), CYP24A1 (gene 1591)
The test is described as follows: LTEA_HepaRG_CYP24A1_1: Life Technologies and Expression Analysis (LTEA) Assay for Cytochrome P450 (CYP24A1_1) using HepaRG (AID 2283671; active = hit-call score of the fitted dose curve at least 0.9, where 1 is the maximum; inactive = score below 0.9). As to conditions: mRNA level, 48 h; actives raise or lower the signal. The method in brief: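 Readout is CYP24A1 transcript level by qRT-PCR, normalized to three housekeeping genes, with gain or loss of signal fitted against 0.5% DMSO. Human HepaRG cells received compound for 48 h at up to 100 uM.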

The nature of test [16]: CEETOX_H295R_MTT_cell_viability: Viability Assessment in the CeeTox HT-H295R MTT Assay (AID 2283718; active = hit-call score of the fitted dose curve at least 0.9, where 1 is the maximum; inactive = score below 0.9). The method in brief: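 Human H295R adrenal cells, prestimulated 48 h with 10 uM forskolin, were exposed 48 h to chemicals in 0.1% DMSO. Viability was measured in the same wells by MTT (0.5 mg/ml, 4 h, 37 C), absorbance 570/650 nm, as percent of controls.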

The AC50 is the concentration giving half of the maximal activity seen. With `OCCN(CCO)CCO`, the outcome in test [1], in [2], in test [4], in [5] and in [6] was inactive. In addition, the AC50 in test [3] is 0.0236 µM (active).

For the compound `O=C(O)C1(c2ccc3c(c2)OC[C@H](Cc2ccc(-c4ccccc4)cc2)[C@H]3O)CCCC1`, the call in [1], in [9] and in test [6] was inactive. Moreover, the AC50 was 33.4 µM (active) in [7], 13.3 µM (active) in [8], 13.5 µM (active) in test [10] and 85.2 µM (active) in [11].

Regarding `O=S1(=O)OC(c2cc(Br)c(O)c(Br)c2)(c2cc(Br)c(O)c(Br)c2)c2ccccc21`, the AC50 in test [7] is 25.9 µM (active); in test [8] it was 11.1 µM (active); in [11] it was 32.1 µM (active).

Consider `CN(N=O)C(N)=O`, for which, in test [7], the AC50 is 58.9 µM (active). Further, the compound was classed as inactive in test [8] and in [11].

In the case of `Clc1cccc(Cl)c1`, the result in test [1] and in test [6] was inactive.

For `CC(C)O.CC(C)O.OCCN(CCO)CCO.OCCN(CCO)CCO.[Ti]`, the compound was called inactive in test [2], in [9], in [10], in test [3] and in [6]. In addition, the AC50 is 74.1 µM (active) in test [4] and 72.4 µM (active) in test [5].

For the compound `CCOP(=S)(OCC)SCS(=O)(=O)C(C)(C)C`, the AC50 in test [7] was 43.8 µM (active). In addition, the outcome in test [8] and in [11] was inactive.

Turning to `CCOc1ccc(N)cc1`, the AC50 is 1.75 µM (active) in test [7] and 28.4 µM (active) in [8]. Besides, in test [11], the compound was classed as inactive.

Take `Oc1c(Cl)cc(Cl)cc1Cl`: the outcome in test [1], in test [2] and in test [9] was inactive. The AC50 in test [10] is 3.97 µM (active); in [6], 19.1 µM (active).

As to `COc1ccccc1N`, the figures for the AC50 in test [7] and in test [12] were 0.39 µM (active) and 33.2 µM (active), respectively. Also, the result in test [8], in test [9], in [6] and in [11] was inactive.

`Cc1cc(C)cc(C)c1`: the compound was called inactive in test [1], in test [13], in [14], in test [9], in test [15] and in test [16]. The outcome in [6] was inactive.

For `CN(C)C(=S)S`, the call in test [1], in test [9], in test [16] and in test [11] was inactive. For the same compound, the AC50 in [2] was 1.05 µM (active); in test [7] it was 30.8 µM (active); in test [8], 8.68 µM (active); in test [10], 12.4 µM (active); in [3], 66.3 µM (active); in test [4], 75.9 µM (active). Moreover, the AC50 is 71.7 µM (active) in test [5], 0.00103 µM (active) in test [6] and 250 µM (active) in test [12].

With `N#CCC#N`, the compound was classed as inactive in test [8].

As for `O=C(CBr)c1ccc(O)cc1`, the outcome in [8] was inactive.

`N#CCCC(Br)(C#N)CBr` (centres undefined): the AC50 in test [5] is 70.1 µM (active).

On to `O=[N+]([O-])c1ccc(Cl)c([N+](=O)[O-])c1`, for which the AC50 in test [5] is 13.2 µM (active).
